Bioassay records: PubChem BioAssay, National Center for Advancing Translational Sciences (NCATS)
This is a sample that favours compounds with a hit; in the whole collection about 3% have one here.
Tau FP inhib – blocks human tau fibril formation measured by polarization | hit rate 0.39% among 280,000 | P10636 | K18 P301L tau heparin fibrillization, Alexa594 FP, 6 h | Potency, µM (doses to about 57.7 µM), hits mostly inhibitors; further: nearly all actives have a fitted effect of over 55% in size
Target sequence (P10636 561-689 P618L limits assumed): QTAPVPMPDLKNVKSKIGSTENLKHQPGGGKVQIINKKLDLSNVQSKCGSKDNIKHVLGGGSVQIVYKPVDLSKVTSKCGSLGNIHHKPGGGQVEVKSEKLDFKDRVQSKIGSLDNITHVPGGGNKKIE
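Human tau K18 […] P301L fragment, 15 uM unlabeled plus 0.24 uM Alexa 594-labeled tau (final), with compound and 20 uM heparin in 100 mM sodium acetate pH 7; 6 hr at 37 C, then Alexa 594 FP read.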
Tau ThT inhib – blocks human tau fibril formation measured by thioflavin T; recombinant tau K18 P301L, heparin-induced fibrillization, ThT fluorescence; Potency, µM (titrated, usually from 57.4 µM), hits mostly inhibitors; hit rate 2.1% among 270,000; further: nearly all actives have a fitted effect of over 55% in size
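ThT emission at 510 nm, taken 1 hr after adding 30 uM dye, quantifies aggregates formed when 20 uM heparin acts on human tau K18 P301L for 6 hr at 37 C.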
Coupling enz – inhibits coupling enzyme system, counter-screen for aldolase hits. hit rate 0.67% among 290,000. activity change, negative = inhibition, % at 58.2 µM, hits read low. coupling enzyme system counterscreen, AmpLite Red fluorescence; in the data active means activity change below about -30%
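First, compound is pin-transferred into glyceraldehyde-3-phosphate coupling-enzyme reagent at 57.5 uM final and held 10 min at RT. Next, substrate, coupling system and AmpLite Red are added. After 20 min RT, fluorescence (525/598 nm) is read.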
Tau fluor counter – counter-screen for tau fibril formation inhibitors; tau K18 P301L (four-repeat tau fragment) Alexa594 fluorescence, heparin fibrillization; Potency, µM (series often up to 57.7 µM); hit rate 0.93% among 280,000; further: nearly all actives have a fitted effect of over 55% in size
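Human K18 P301L tau (15 uM unlabeled plus 0.24 uM Alexa 594-labeled, final) in 100 mM sodium acetate pH 7 was mixed with compound and 20 uM heparin and incubated 6 hr at 37 C.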
KDM4E inh – blocks human JMJD2E demethylase activity | JMJD2E catalytic domain, FDH-coupled NADH fluorescence (FDH is formaldehyde dehydrogenase) | Potency, µM (doses to about 57.1 µM), hits mostly inhibitors | hit rate 1.6% among 230,000; active means well fitted inhibition curve with a large enough effect, not every such curve was filed as active; inconclusive means small, poorly fitted or top-dose-only effect, or another doubt; inactive means no such curve, though single readings can be large or run the other way; further: nearly all actives have a fitted effect of over 50% in size
Target sequence (B2RXH2 1-337 limits assumed): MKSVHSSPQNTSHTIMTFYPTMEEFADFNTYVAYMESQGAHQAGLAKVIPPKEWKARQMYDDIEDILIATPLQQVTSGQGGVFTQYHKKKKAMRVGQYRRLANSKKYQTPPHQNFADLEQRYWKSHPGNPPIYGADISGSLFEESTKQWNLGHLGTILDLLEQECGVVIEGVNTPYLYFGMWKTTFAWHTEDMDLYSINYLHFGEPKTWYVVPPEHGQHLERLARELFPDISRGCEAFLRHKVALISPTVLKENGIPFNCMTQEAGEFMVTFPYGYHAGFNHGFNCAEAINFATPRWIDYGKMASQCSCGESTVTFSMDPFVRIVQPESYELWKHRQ
A number is an active result; . = inactive; ? = inconclusive; / = no result shown; ! = not active in a repeat; [ ] = dose if it differs, or a comment. Unless noted, the call rests on the fitted dose curve; in most records, active means well fitted curve in the direction sought with a large enough effect; inconclusive means small, poorly fitted or top-dose-only effect, or another doubt; inactive means no such curve, though single readings can be large; an effect the other way counts as inactive or inconclusive.

SMILES | Tau FP inhib | Tau ThT inhib | Coupling enz | Tau fluor counter | KDM4E inh
Nc1ccc2c(c1)Cc1ccccc1-2 | ? | ? | . | . | ?
CN1C(=O)C(=Cc2ccccc2OCCOc2ccc([N+](=O)[O-])cc2)C(=O)N(C)C1=O | ? | 10µM | . | ? | .
CC1=C[C@@H]2c3cccc4[nH]cc(c34)C[C@H]2N(C)C1 | . | 16µM | . | ? | /
Cc1ccc(/C=C2\C(=O)NC(=S)N(c3ccccc3F)C2=O)s1 | . | 17.8µM | . | ? | .
CCOc1cc(OP(=S)(OC)OC)nc(CC)n1 | / | / | . | / | /
CN1C[C@@H](C(=O)N[C@@]2(C)O[C@]3(O)C4CCCN4C(=O)[C@@H](Cc4ccccc4)N3C2=O)C=C2c3cccc4[nH]cc(c34)C[C@@H]21 (some centres undefined) | ? | ? | -32 | ? | ?
CCCC(Cn1cncn1)c1ccc(Cl)cc1Cl (centres undefined) | / | / | . | / | /
Nc1c(C(=O)NCCCc2ccccc2)c2nc3ccccc3nc2n1Cc1cccs1 | ? | . | -51 | ? | ?
O=[N+]([O-])c1ccc(-c2ccc(C=Nc3cccc4ccccc34)o2)cc1 | . | 16µM | . | . | ?
C[C@@H]1O[C@@H](O[C@H]2CC[C@@H](O[C@H]3[C@H](O)C[C@H](c4ccc5c(c4O)C(=O)C4=C(C5=O)[C@@]5(O)C(=O)C[C@](C)(O[C@H]6CC[C@H](O[C@H]7C=CC(=O)[C@H](C)O7)[C@H](C)O6)C[C@@]5(O)C=C4)O[C@@H]3C)O[C@H]2C)C=CC1=O | / | / | -73.6 | / | /
O=C(Nc1cccc(C(=O)Nc2cc(C(=O)Nc3ccc([S+](=O)([O-])[O-])c4cc([S+](=O)([O-])[O-])cc(SOOO)c34)ccc2F)c1)Nc1cccc(C(=O)Nc2cc(C(=O)Nc3ccc([S+](=O)([O-])[O-])c4cc([S+](=O)([O-])[O-])cc([S+](=O)([O-])[O-])c34)ccc2F)c1 | / | / | . | / | /
COc1cccc(C(=O)N2CCN(Cc3ccccn3)CC2)c1OC | . | . | -55 | . | .
C/C=C(/C)C(=O)O[C@H]1C(C)=C2C([C@@H]1OC(=O)CCCCCCC)[C@@](C)(OC(C)=O)C[C@@H](OC(=O)CCC)[C@@]1(O)[C@H]2OC(=O)[C@@]1(C)O (some centres undefined) | ? | ? | / | . | .
Cn1c(O)c(/C=C2\C=c3ccccc3=NC2=O)c(=O)n(C)c1=O | / | / | . | / | /
C[C@@H]1OC=C2[C@@H](O)[C@H]3O[C@H]3C(=O)[C@@]23[C@H]1[C@H]1C2=C([C@@H](O)[C@H]4O[C@@H]4C2=O)[C@@H]3O[C@@H]1C | ? | ? | . | ? | /
O=C(N/N=C/c1c(O)n(Cc2ccccc2)c(=O)[nH]c1=O)c1ccccc1O | ? | . | . | . | .
CCCN1CCCC(c2cccc(O)c2)C1 (centres undefined) | . | . | / | . | .
COc1ccc(N2C(=O)/C(=C/c3cccs3)C(=O)NC2=S)cc1 | . | / | . | . | ?
Cn1c(O)c(C(c2ccncc2)c2c(O)n(C)c(=S)n(C)c2=O)c(=O)n(C)c1=S | . | ? | . | . | .
O=C1C=Cc2ccccc2C1=O | 4.47µM | 2.51µM | -81.7 | ? | 14.1µM
O=[N+]([O-])c1cc(F)c(N2CCCCCC2)cc1N1CCNCC1 | . | ? | . | . | .
Nc1c(C(=O)NCc2ccco2)c2nc3ccccc3nc2n1Cc1ccccc1 | ? | ? | . | ? | ?
CCn1c(C)[n+](CC)c2ccc(S(=O)(=O)NC)cc21 | . | . | . | . | 7.9µM
O=Cc1ccc(O)c(O)c1 | . | . | . | . | 4.47µM
CCOC(=O)c1sc(N=Nc2c(O)[nH]c(=O)[nH]c2=O)c(C(=O)OCC)c1C | . | . | . | . | .
SMILES | Tau FP inhib | Tau ThT inhib | Coupling enz | Tau fluor counter | KDM4E inh
COc1ccccc1N1C(=O)NC(=O)/C(=C/c2ccc([N+](=O)[O-])s2)C1=O | 32µM | / | . | ? | ?
Cc1occc1C(=O)Nc1ccccc1 | / | / | . | / | /
CCOC(=O)C(C)Oc1cc(C)cc2oc(=O)c3c(c12)CCCC3 (centres undefined) | . | ? | . | . | 13µM
CC(=O)[O][Hg][c]1ccccc1 | ? | ? | -48.0 | ? | 2.24µM
CC(C)c1ccc(Cc2cnc(NC(=O)c3ccc4c(c3)CC(c3ccccc3)OC4=O)s2)cc1 (centres undefined) | ? | . | / | . | /
CCn1c(O)c(/C=N/NC(=O)c2ccccc2)c(=O)[nH]c1=S | . | / | . | . | 32µM
COc1ccc(Cn2c(O)c(/C=N/NC(=O)c3ccncc3)c(=O)[nH]c2=O)cc1 | . | ? | . | . | 7.9µM
CCCCC(C#N)(Cn1cncn1)c1ccc(Cl)cc1 (centres undefined) | / | / | . | / | /
c1ccc(N2CCCC3(CCNCC3)C2)nc1 | / | / | . | / | /
CN(C)c1ccc(/C=C/C=C/c2sc3ccccc3[n+]2C)cc1 | ? | 6.3µM | . | ? | .
CCCc1cc(N2CCN(c3ccc(OC)cc3)CC2)n2cnnc2n1 | . | ? | / | . | /
COc1ccc(Cn2c(N)c(C(=O)NCc3ccco3)c3nc4ccccc4nc32)cc1 | . | 20µM | . | ? | ?
CCN1C(=O)c2ccccc2Sc2ccc(NC(=O)Nc3ccc(Br)c(C)c3)cc21 | 15.8µM | . | / | ? | /
CC(C)c1ccc(N2C(=O)NC(=O)/C(=C\C=C\c3ccco3)C2=O)cc1 | ? | ? | . | . | .
N#CC(C#N)=Cc1cc(O)c(O)c(O)c1 | 22µM! | 13µM! | / | ? | 2µM
CCN1C(=O)c2ccccc2Sc2ccc(NC(=O)Cc3ccc(OC)c(OC)c3)cc21 | . | . | / | ? | /
Cc1cc(Br)ccc1N1C(=O)CC(=O)NC1=O | ? | 13µM | . | . | .
Cc1cccc(OCC(=O)Nc2cc(-c3ccccc3F)nn2-c2ccccc2)c1 | ? | . | / | . | /
O=C(NCc1ccc2c(c1)CCN2C(=O)c1ccccc1)Nc1cccc(C(F)(F)F)c1 | ? | . | / | ? | /
Oc1c(Br)cc(Br)cc1Oc1ccc(Br)cc1Br | ? | 32µM | . | ? | .
CC1=NCCc2c1[nH]c1cc(O)ccc21 | . | ? | . | 18µM![quencher] | ?
Nc1cc2nc3ccccc3nc2cc1N | ? | 10µM | -34 | ? | .
CNc1ccc2oc(C[C@H]3O[C@]4(CC[C@H]3C)O[C@H]([C@H](C)C(=O)c3ccc[nH]3)[C@H](C)C[C@H]4C)nc2c1C(=O)O | . | ? | . | . | ?
CCC1OC2(C)C(O)C(/C=C/C=C/C=C/c3oc(=O)cc(OC)c3C)OC1(C)C2OC(C)=O (centres undefined) | / | / | . | / | /
CN(C)C1CSSSC1 | / | / | . | / | /
SMILES | Tau FP inhib | Tau ThT inhib | Coupling enz | Tau fluor counter | KDM4E inh
COc1ccc(C(=O)C2CCCN(Cc3ccccn3)C2)c(OC)c1 (centres undefined) | . | . | . | . | .
O=C(N/N=C/c1c(O)n(CCc2ccccc2)c(=O)[nH]c1=O)c1ccccc1O | .[0.0958 µM] | / | . | .[0.0958 µM] | 28µM
CN1CCCCC1Cn1cc(C(=O)c2cc([N+](=O)[O-])ccc2I)c2ccccc21 (centres undefined) | / | / | . | / | /
CCOc1cccc(OCC)c2c(C)[n+](CC3CCCO3)c(C)c1-2 (centres undefined) | ? | 20µM | . | ? | ?
Brc1c(Br)c(Br)c2n[nH]nc2c1Br | ? | . | . | . | ?
O=c1c(O)c(-c2ccc(O)c(O)c2)oc2c(O)c(O)cc(O)c12 | 7.94µM | 3.55µM | -57.4 | ? | 2.82µM
CC(C)C[C@H]1C(=O)N2CCCC2[C@]2(O)O[C@](NC(=O)[C@@H]3C=C4c5cccc6[nH]cc(c56)CC4N(C)C3)(C(C)C)C(=O)N12 (some centres undefined) | ? | 13µM | -38 | ? | ?
CC[n+]1c(/C=C/N(C)c2ccccc2)sc2ccc(Cl)cc21 | . | ? | . | ? | .
